In PubChem BioAssay (Tox21):
Inconclusive results are not listed. Calls of active or inactive are those of the source. Calls come from the whole dose curve; as a rule, active = well fitted cell-killing curve with a large enough effect in the repeat runs; inconclusive = weak or mixed curves, or effect the other way; inactive = flat fitted curve, though single readings scatter.
% is set by controls: 0 for no effect and ±100 for the full control effect.

Assay: qHTS assay to identify small molecule antagonists of the estrogen receptor alpha (ER-alpha) signaling pathway using the BG1 cell line in the presence of 0.1 nM 17-beta-estradiol - cell viability counter screen (AID 1259241); note: nearly all actives have a fitted effect of over 40% in size
Conditions: VM7Luc4E2 (BG1) viability, CellTiter-Fluor protease, 22 h, 0.1 nM estradiol agonist added; series mostly up to 92.4 µM
How it was run: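 The cell line endogenously expresses full-length ER-alpha and carries four EREs driving luciferase. Cells are cultured 5 days hormone-free, treated 22 hr with compounds and 0.1 nM estradiol, then viability is read by fluorescence.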
In the case of `Fc1cc(Br)ccc1CBr`, the outcome is reported as “inactive”. With `CC(Cl)(Cl)[N+](=O)[O-]` the outcome was “inactive”. With `COC(=O)C(c1ccccc1)C1CCCCN1` (centres undefined) the outcome was “inactive”. In the case of `c1cc2c(c(N3CCNCC3)c1)OCCO2`, the outcome is reported as “inactive”. In the case of `CNC(=O)N(C)c1nc2ccccc2s1`, the outcome is reported as “inactive”. In the case of `CC1COC2(c3ccccc3Cl)c3cc(Cl)ccc3NC(=O)CN12` (centres undefined), the outcome is reported as “inactive”. With `O=C1OC(CCN2CCCCC2)OC1(c1ccccc1)c1ccccc1` (centres undefined) the outcome was “inactive”. With `c1ccc(N2CCNCC2)cc1` the outcome was “inactive”. For `COc1ncc(F)c2nc(S(=O)(=O)Nc3c(F)cccc3F)nn12`, the outcome was “inactive”. In the case of `CNC(=O)Oc1c(C(C)(C)C)cc(C)cc1C(C)(C)C`, the outcome is reported as “inactive”. In the case of `Clc1ccccc1N1CCNCC1`, the outcome is reported as “inactive”. With `O=C(O)c1ccc2[nH]cc(CCCCN3CC=C(c4ccccc4)CC3)c2c1` the outcome was “inactive”. For `CCN(CC)C(C)C(=O)c1ccccc1` (centres undefined), the outcome was “inactive”. For `CCOP(=S)(OCC)Oc1ncn(-c2ccccc2)n1`, the outcome was “inactive”. For `COc1ccc2c(c1OC)CN1CCc3cc4c(cc3C1C2)OCO4` (centres undefined), the outcome was “inactive”. For `CCCCCCI`, the outcome was “inactive”. For `CCC(=O)C(CCN(C)C)(c1ccccc1)c1ccccc1`, the outcome was “inactive”. With `CCOC(=O)C(c1c(O)c2ccccc2oc1=O)c1c(O)c2ccccc2oc1=O` the outcome was “inactive”. With `CC(C(O)c1ccccc1)N(C)C/C=C/c1ccccc1` (centres undefined) the outcome was “inactive”. In the case of `CCC(C)(C)c1cc(-n2nc3ccccc3n2)c(O)c(C(C)(C)CC)c1`, the outcome is reported as “inactive”. With `CC(Oc1ccc(Oc2ncc(C(F)(F)F)cc2Cl)cc1)C(=O)O` (centres undefined) the outcome was “inactive”. For `C#C[C@]1(O)C=C[C@H]2[C@@H]3CCC4=CC(=O)CC[C@@H]4[C@H]3CC[C@@]21CC`, the outcome was “inactive”. In the case of `N#CC(Cl)(Cl)Cl`, the outcome is reported as “inactive”. For `O=C(Nc1ccccc1)c1ccccc1I`, the outcome was “inactive”. In the case of `COP(N)(=S)Oc1ccccc1C(=O)OC(C)C` (centres undefined), the outcome is reported as “inactive”. In the case of `O=CNC(N1CCN(C(NC=O)C(Cl)(Cl)Cl)CC1)C(Cl)(Cl)Cl` (centres undefined), the outcome is reported as “inactive”. With `CC(COc1ccc(Oc2ccccc2)cc1)Oc1ccccn1` (centres undefined) the outcome was “inactive”. In the case of `CC1=C(C(=O)O)N2C(=O)[C@@H](N)[C@H]2SC1`, the activity change, negative = cytotoxicity is reported as 0.956% [at 19 µM] (inactive). With `Cc1cnc[nH]1` the outcome was “inactive”. For `C#CCN1C(=O)COc2cc(F)c(N3C(=O)C4=C(CCCC4)C3=O)cc21`, the outcome was “inactive”. With `CCOP(=O)(OCC)OP(=O)(OCC)OCC` the outcome was “inactive”. With `CCCCOC(=O)c1ccccc1C(=O)O` the outcome was “inactive”. With `CC(C)CC#N` the outcome was “inactive”. In the case of `Cc1nc(N)nc(N)n1`, the outcome is reported as “inactive”. In the case of `CCOC(=O)C1(c2ccccc2)CCN(CCc2ccc(N)cc2)CC1`, the outcome is reported as “inactive”. In the case of `CCC(=O)c1ccccc1`, the outcome is reported as “inactive”. With `C[C@]12CC[C@H]3[C@@H](CCC4=CC(=O)CC[C@@]43C)[C@@H]1CC[C@@H]2C(=O)O` the outcome was “inactive”.

Assay: qHTS assay to identify small molecule antagonists of the androgen receptor (AR) signaling pathway using the MDA cell line in the presence of 0.5 nM R1881 - cell viability counter screen (AID 1259242); note: nearly all actives have a fitted effect of over 45% in size
Conditions: MDA-kb2 viability, CellTiter-Fluor protease fluorescence, 16 h; series mostly up to 92.4 µM
How it was run: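 MDA-kb2 cells (MMTV-luciferase, AR/GR responsive) were treated with compounds plus 0.5 nM R1881 (final) for 16 hr at 37C, 0% CO2. Viability was then read in the same wells as live-cell protease fluorescence (CellTiter-Fluor, 30 min).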
In the case of `Fc1cc(Br)ccc1CBr`, the outcome is reported as “inactive”. For `CC(Cl)(Cl)[N+](=O)[O-]`, the outcome was “inactive”. With `COC(=O)C(c1ccccc1)C1CCCCN1` (centres undefined) the outcome was “inactive”. In the case of `c1cc2c(c(N3CCNCC3)c1)OCCO2`, the outcome is reported as “inactive”. For `CNC(=O)N(C)c1nc2ccccc2s1`, the outcome was “inactive”. In the case of `CC1COC2(c3ccccc3Cl)c3cc(Cl)ccc3NC(=O)CN12` (centres undefined), the outcome is reported as “inactive”. With `O=C1OC(CCN2CCCCC2)OC1(c1ccccc1)c1ccccc1` (centres undefined) the outcome was “inactive”. In the case of `c1ccc(N2CCNCC2)cc1`, the outcome is reported as “inactive”. In the case of `COc1ncc(F)c2nc(S(=O)(=O)Nc3c(F)cccc3F)nn12`, the outcome is reported as “inactive”. With `CNC(=O)Oc1c(C(C)(C)C)cc(C)cc1C(C)(C)C` the outcome was “inactive”. For `Clc1ccccc1N1CCNCC1`, the outcome was “inactive”. For `O=C(O)c1ccc2[nH]cc(CCCCN3CC=C(c4ccccc4)CC3)c2c1`, the outcome was “inactive”. In the case of `CCN(CC)C(C)C(=O)c1ccccc1` (centres undefined), the outcome is reported as “inactive”. With `CCOP(=S)(OCC)Oc1ncn(-c2ccccc2)n1` the outcome was “inactive”. For `COc1ccc2c(c1OC)CN1CCc3cc4c(cc3C1C2)OCO4` (centres undefined), the outcome was “inactive”. With `CCCCCCI` the outcome was “inactive”. In the case of `CCC(=O)C(CCN(C)C)(c1ccccc1)c1ccccc1`, the outcome is reported as “inactive”. In the case of `CCOC(=O)C(c1c(O)c2ccccc2oc1=O)c1c(O)c2ccccc2oc1=O`, the outcome is reported as “inactive”. With `CC(C(O)c1ccccc1)N(C)C/C=C/c1ccccc1` (centres undefined) the outcome was “inactive”. For `CCC(C)(C)c1cc(-n2nc3ccccc3n2)c(O)c(C(C)(C)CC)c1`, the outcome was “inactive”. In the case of `CC(Oc1ccc(Oc2ncc(C(F)(F)F)cc2Cl)cc1)C(=O)O` (centres undefined), the outcome is reported as “inactive”. With `C#C[C@]1(O)C=C[C@H]2[C@@H]3CCC4=CC(=O)CC[C@@H]4[C@H]3CC[C@@]21CC` the outcome was “inactive”. In the case of `N#CC(Cl)(Cl)Cl`, the outcome is reported as “inactive”. In the case of `O=C(Nc1ccccc1)c1ccccc1I`, the outcome is reported as “inactive”. For `COP(N)(=S)Oc1ccccc1C(=O)OC(C)C` (centres undefined), the outcome was “inactive”. For `O=CNC(N1CCN(C(NC=O)C(Cl)(Cl)Cl)CC1)C(Cl)(Cl)Cl` (centres undefined), the outcome was “inactive”. In the case of `CC(COc1ccc(Oc2ccccc2)cc1)Oc1ccccn1` (centres undefined), the outcome is reported as “inactive”. With `CC1=C(C(=O)O)N2C(=O)[C@@H](N)[C@H]2SC1` the viability change, negative = cytotoxic was 2.31% [at 19 µM] (inactive). In the case of `Cc1cnc[nH]1`, the outcome is reported as “inactive”. In the case of `C#CCN1C(=O)COc2cc(F)c(N3C(=O)C4=C(CCCC4)C3=O)cc21`, the outcome is reported as “inactive”. In the case of `CCOP(=O)(OCC)OP(=O)(OCC)OCC`, the outcome is reported as “inactive”. For `CCCCOC(=O)c1ccccc1C(=O)O`, the outcome was “inactive”. For `CC(C)CC#N`, the outcome was “inactive”. For `Cc1nc(N)nc(N)n1`, the outcome was “inactive”. For `CCOC(=O)C1(c2ccccc2)CCN(CCc2ccc(N)cc2)CC1`, the outcome was “inactive”. With `CCC(=O)c1ccccc1` the outcome was “inactive”. For `C[C@]12CC[C@H]3[C@@H](CCC4=CC(=O)CC[C@@]43C)[C@@H]1CC[C@@H]2C(=O)O`, the outcome was “inactive”.
